{"source": "the supplement of paper PMC8728848", "experiment_in_all_cases": "glycan array binding signal (z-score within array); higher = stronger binding", "details_in_all_cases": "glycan notation: IUPAC condensed, linker removed", "key": {"[1]": {"biological_target": "Fuc(a1-2)Gal(b1-3)GlcNAc(b1-3)Gal(b1-4)Glc", "procedure,_shortened": "(§1)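 The binding signal is a Z-score computed within each array. Data were drawn from 3228 arrays in the Consortium for Functional Glycomics database, restricted to those with a known protein sequence. Scores were averaged over arrays of the same protein sequence at different concentrations or buffers, and over linkers, and negative values can be taken as non-binding.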"}, "[2]": {"biological_target": "Fuc(a1-2)[Gal(a1-3)]Gal(b1-3)GlcNAc", "procedure,_shortened": "as §1"}, "[3]": {"biological_target": "Fuc(a1-2)[Gal(a1-3)]Gal(b1-4)Glc", "procedure,_shortened": "as §1"}, "Gal(b1-3)Gal(b1-4)GlcNAc": {"biological_target": "Gal(b1-3)Gal(b1-4)GlcNAc", "procedure,_shortened": "as §1"}, "Gal(b1-3)GalNAc": {"biological_target": "Gal(b1-3)GalNAc", "procedure,_shortened": "as §1"}, "[4]": {"biological_target": "Gal(b1-4)GalNAc(b1-3)[Fuc(a1-2)]Gal(b1-4)GlcNAc", "procedure,_shortened": "as §1"}, "[5]": {"biological_target": "Gal(b1-4)GlcNAc(b1-3)Gal(b1-4)GlcNAc", "procedure,_shortened": "as §1"}, "Gal3S(b1-3)GlcNAc": {"biological_target": "Gal3S(b1-3)GlcNAc", "procedure,_shortened": "as §1"}, "Gal6S(b1-4)Glc6S": {"biological_target": "Gal6S(b1-4)Glc6S", "procedure,_shortened": "as §1"}, "Gal6S(b1-4)GlcNAc": {"biological_target": "Gal6S(b1-4)GlcNAc", "procedure,_shortened": "as §1"}, "GalNAc(b1-3)Gal": {"biological_target": "GalNAc(b1-3)Gal", "procedure,_shortened": "as §1"}, "GlcNAc(b1-4)GlcNAc": {"biological_target": "GlcNAc(b1-4)GlcNAc", "procedure,_shortened": "as §1"}, "Man(a1-2)Man(a1-3)Man": {"biological_target": "Man(a1-2)Man(a1-3)Man", "procedure,_shortened": "as §1"}, "[6]": {"biological_target": "Man(a1-2)Man(a1-3)[Man(a1-2)Man(a1-6)]Man(a1-6)[Man(a1-2)Man(a1-2)Man(a1-3)]Man(b1-4)GlcNAc(b1-4)GlcNAc", "procedure,_shortened": "as §1"}, "[7]": {"biological_target": "Neu5Ac(a2-3)Gal(b1-3)GlcNAc", "procedure,_shortened": "as §1"}, "[8]": {"biological_target": "Neu5Ac(a2-3)Gal(b1-3)GlcNAc(b1-3)Gal(b1-3)GlcNAc", "procedure,_shortened": "as §1"}, "[9]": {"biological_target": "Neu5Ac(a2-3)Gal(b1-3)[Fuc(a1-4)]GlcNAc", "procedure,_shortened": "as §1"}, "[10]": {"biological_target": "Neu5Ac(a2-3)Gal(b1-3)[Neu5Ac(a2-3)Gal(b1-4)]GlcNAc", "procedure,_shortened": "as §1"}, "[11]": {"biological_target": "Neu5Ac(a2-3)Gal(b1-4)GlcNAc(b1-3)Gal(b1-4)GlcNAc(b1-3)Gal(b1-4)GlcNAc", "procedure,_shortened": "as §1"}, "[12]": {"biological_target": "Neu5Ac(a2-3)Gal(b1-4)GlcNAc(b1-3)Gal(b1-4)[Fuc(a1-3)]GlcNAc", "procedure,_shortened": "as §1"}, "[13]": {"biological_target": "Neu5Ac(a2-3)Gal6S(b1-4)[Fuc(a1-3)]GlcNAc", "procedure,_shortened": "as §1"}, "Neu5Ac(a2-3)GalNAc": {"biological_target": "Neu5Ac(a2-3)GalNAc", "procedure,_shortened": "as §1"}, "[14]": {"biological_target": "Neu5Ac(a2-6)Gal(b1-4)GlcNAc", "procedure,_shortened": "as §1"}, "[15]": {"biological_target": "Neu5Ac(a2-6)Gal(b1-4)GlcNAc(b1-2)Man(a1-6)[GlcNAc(b1-2)Man(a1-3)]Man(b1-4)GlcNAc(b1-4)GlcNAc", "procedure,_shortened": "as §1"}, "[16]": {"biological_target": "Neu5Ac(a2-6)Gal(b1-4)GlcNAc(b1-3)Gal(b1-4)GlcNAc", "procedure,_shortened": "as §1"}, "Neu5Gc(a2-6)GalNAc": {"biological_target": "Neu5Gc(a2-6)GalNAc", "procedure,_shortened": "as §1"}}, "note": "This excerpt belongs to a sample that is enriched for the strongest signals.", "data": [{"binder": "mLPHN-1 (Mus musculus), Q80TR1 (protein) MARLAAALWSLCVTTVLVTSATQGLSRAGLPFGLMRRELACEGYPIELRCPGSDVIMVENANYGRTDDKICDADPFQMENVQCYLPDAFKIMSQRCNNRTQCVVVAGSDAFPDPCPGTYKYLEVQYDCVPYIFVCPGTLQKVLEPTSTHESEHQSGAWCKDPLQAGDRIYVMPWIPYRTDTLTEYASWEDYVAARHTTTYRLPNRVDGTGFVVYDGAVFYNKERTRNIVKYDLRTRIKSGETVINTANYHDTSPYRWGGKTDIDLAVDENGLWVIYATEGNNGRLVVSQLNPYTLRFEGTWETGYDKRSASNAFMVCGVLYVLRSVYVDDDSEAAGNRVDYAFNTNANREEPVSLAFPNPYQFVSSVDYNPRDNQLYVWNNYFVVRYSLEFGPPDPSAGPATSPPLSTTTTARPTPLTSTASPAATTPLRRAPLTTHPVGAINQLGPDLPPATAPAPSTRRPPAPNLHVSPELFCEPREVRRVQWPATQQGMLVERPCPKGTRGIASFQCLPALGLWNPRGPDLSNCTSPWVNQVAQKIKSGENAANIASELARHTRGSIYAGDVSSSVKLMEQLLDILDAQLQALRPIERESAGKNYNKMHKRERTCKDYIKAVVETVDNLLRPEALESWKDMNATEQVHTATMLLDVLEEGAFLLADNVREPARFLAAKQNVVLEVTVLNTEGQVQELVFPQEYPSENSIQLSANTIKQNSRNGVVKVVFILYNNLGLFLSTENATVKLAGEAGTGGPGGASLVVNSQVIAASINKESSRVFLMDPVIFTVAHLEAKNHFNANCSFWNYSERSMLGYWSTQGCRLVESNKTHTTCACSHLTNFAVLMAHREIYQGRINELLLSVITWVGIVISLVCLAICISTFCFLRGLQTDRNTIHKNLCINLFLAELLFLVGIDKTQYEVACPIFAGLLHYFFLAAFSWLCLEGVHLYLLLVEVFESEYSRTKYYYLGGYCFPALVVGIAAAIDYRSYGTEKACWLRVDNYFIWSFIGPVSFVIVVNLVFLMVTLHKMIRSSSVLKPDSSRLDNIKSWALGAIALLFLLGLTWAFGLLFINKESVVMAYLFTTFNAFQGVFIFVFHCALQKKVHKEYSKCLRHSYCCIRSPPGGTHGSLKTSAMRSNTRYYTGTQSRIRRMWNDTVRKQTESSFMAGDINSTPTLNRGTMGNHLLTNPVLQPRGGTSPYNTLIAESVGFNPSSPPVFNSPGSYREPKHPLGGREACGMDTLPLNGNFNNSYSLRSGDFPPGDGGPEPPRGRNLADAAAFEKMIISELVHNNLRGASGGAKGPPPEPPVPPVPGVSEDEAGGPGSADRAEIELLYKALEEPLLLPRAQSVLYQSDLDESESCTAEDGATSRPLSSPPGRDSLYASGANLRDSPSYPDSSPEGPNEALPPPPPAPPGPPEIYYTSRPPALVARNPLQGYYQVRRPSHEGYLAAPSLEGPGPDGDGQMQLVTSL", "values": [{"measurement": "glycan array binding signal (z-score)", "setting": "[1]", "value": 0.213}, {"measurement": "glycan array binding signal (z-score)", "setting": "[2]", "value": 15.8}, {"measurement": "glycan array binding signal (z-score)", "setting": "[3]", "value": -0.219}, {"measurement": "glycan array binding signal (z-score)", "setting": "Gal(b1-3)Gal(b1-4)GlcNAc", "value": 0.16}, {"measurement": "glycan array binding signal (z-score)", "setting": "Gal(b1-3)GalNAc", "value": 0.025}, {"measurement": "glycan array binding signal (z-score)", "setting": "[4]", "value": 1.66}, {"measurement": "glycan array binding signal (z-score)", "setting": "[5]", "value": -0.105}, {"measurement": "glycan array binding signal (z-score)", "setting": "Gal3S(b1-3)GlcNAc", "value": 2.08}, {"measurement": "glycan array binding signal (z-score)", "setting": "Gal6S(b1-4)Glc6S", "value": 1.13}, {"measurement": "glycan array binding signal (z-score)", "setting": "Gal6S(b1-4)GlcNAc", "value": 1.27}, {"measurement": "glycan array binding signal (z-score)", "setting": "GalNAc(b1-3)Gal", "value": 0.793}, {"measurement": "glycan array binding signal (z-score)", "setting": "GlcNAc(b1-4)GlcNAc", "value": -0.282}, {"measurement": "glycan array binding signal (z-score)", "setting": "Man(a1-2)Man(a1-3)Man", "value": -0.173}, {"measurement": "glycan array binding signal (z-score)", "setting": "[6]", "value": 0.551}, {"measurement": "glycan array binding signal (z-score)", "setting": "[7]", "value": 0.014}, {"measurement": "glycan array binding signal (z-score)", "setting": "[8]", "value": -0.317}, {"measurement": "glycan array binding signal (z-score)", "setting": "[9]", "value": 0}, {"measurement": "glycan array binding signal (z-score)", "setting": "[10]", "value": -0.26}, {"measurement": "glycan array binding signal (z-score)", "setting": "[11]", "value": -0.433}, {"measurement": "glycan array binding signal (z-score)", "setting": "[12]", "value": -0.402}, {"measurement": "glycan array binding signal (z-score)", "setting": "[13]", "value": -0.065}, {"measurement": "glycan array binding signal (z-score)", "setting": "Neu5Ac(a2-3)GalNAc", "value": 0.587}, {"measurement": "glycan array binding signal (z-score)", "setting": "[14]", "value": 0.157}, {"measurement": "glycan array binding signal (z-score)", "setting": "[15]", "value": -0.261}, {"measurement": "glycan array binding signal (z-score)", "setting": "[16]", "value": -0.422}, {"measurement": "glycan array binding signal (z-score)", "setting": "Neu5Gc(a2-6)GalNAc", "value": 1.3}]}]}
